Shown are actives, neighbours in structure and some others; about 3.9% of the full set was active somewhere.
SKKanGAS inh: inhibitors of SKKanGAS S. pyogenes growth in kanamycin (SK-promoter or general growth effect); inhibition, % at 7.5 µM; BacTiter-Glo, 6 h; AID 1662; 300,000 tested, 1.3% active;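 active means mean replicate score, as percent of positive control median, at least 50; inconclusive means mean below 50 but one replicate at or above 50; inactive means mean and every replicate below 50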;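 further: strain carries kanamycin resistance gene driven by streptokinase promoter and grows in 40 µg/ml kanamycin; loss of luminescence reflects streptokinase promoter inhibition or plain growth inhibition; 0% = median of DMSO wells and 100% = positive control at its reference dose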
Platelet DG rel: platelet dense granule release activity. human platelet-rich plasma, SFLLRN dense granule ATP release, luminescence. inhibition, %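 (compounds screened at 7.5 µM in platelet-rich plasma)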. 300,000 tested, 0.22% active;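 active means mean replicate score, as percent of positive control, at or above 50; inconclusive means mean below 50 but at least one replicate at or above 50; inactive means mean and every replicate below 50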
Rtt109 Vps75: C. albicans Rtt109 histone acetyltransferase inhibition. purified Rtt109/Vps75, ThioGlo CoA-SH fluorescence, 4 h. inhibition, % at 34.9 µM. 330,000 tested, 0.16% active;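 active means inhibition of at least 50% in every replicate; inconclusive means best replicate reaches 50% inhibition but some replicates fall short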
Target sequence (Q5AAJ8 whole entry, looked up): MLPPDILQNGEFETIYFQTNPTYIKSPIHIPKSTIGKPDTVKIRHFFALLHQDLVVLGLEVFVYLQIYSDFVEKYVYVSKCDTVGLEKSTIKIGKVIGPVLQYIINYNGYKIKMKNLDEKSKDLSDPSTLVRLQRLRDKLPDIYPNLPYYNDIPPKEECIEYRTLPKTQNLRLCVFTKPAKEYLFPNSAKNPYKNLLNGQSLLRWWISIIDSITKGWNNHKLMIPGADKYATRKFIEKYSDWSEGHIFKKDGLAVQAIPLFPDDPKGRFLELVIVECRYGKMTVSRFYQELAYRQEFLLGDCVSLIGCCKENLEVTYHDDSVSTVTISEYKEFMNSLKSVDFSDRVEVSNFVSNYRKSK
PHOSPHO1 inh: inhibitors of human PHOSPHO1 phosphatase. Q8TCT1. recombinant PHOSPHO1, absorbance phosphatase assay. inhibition, % at 13.3 µM. 290,000 tested, 1.1% active. AID 1565; in the data active means inhibition above about 60%
Target sequence (Q8TCT1 whole entry, looked up): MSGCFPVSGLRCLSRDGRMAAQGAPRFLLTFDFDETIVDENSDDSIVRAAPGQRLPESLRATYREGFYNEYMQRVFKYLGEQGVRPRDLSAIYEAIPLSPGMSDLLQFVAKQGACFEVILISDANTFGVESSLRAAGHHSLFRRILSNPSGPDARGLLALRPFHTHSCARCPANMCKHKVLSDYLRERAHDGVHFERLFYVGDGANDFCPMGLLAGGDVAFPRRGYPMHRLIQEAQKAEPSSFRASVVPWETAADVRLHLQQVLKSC
WT yeast gro inh: growth inhibition of WT yeast, mitochondrial fusion screen; inhibition, % at 10 µM; mitochondrial fusion phenotypic screen, WT strain; 190,000 tested, 2.1% active; AID 1362; in the data active means inhibition above about 58%; tested in S. cerevisiae
TPT1 inhibitor: inhibitors of Candida albicans tRNA 2'-phosphotransferase TPT1 | 300,000 tested, 0.81% active | recombinant caTPT1, FP RNA substrate dephosphorylation | AID 1962 | inhibition, % at 5 µM;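 active means inhibition above the mean of all tested compounds plus 3 SD, set per screening campaign, cut at about 24% in these data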;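 further: plate controls were DMSO alone for no effect and ferristatin control at 100 nM for full effect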
* hit, by the source's call; ? = inconclusive; . = not tested or not shown.

SMILES	SKKanGAS inh	Platelet DG rel	Rtt109 Vps75	PHOSPHO1 inh	WT yeast gro inh	TPT1 inhibitor
CCN1CCN(c2cc(C(C)(C)C)nc3c(-c4ccccc4)c(C)nn23)CC1	3	-1	18	21	94*	3
CCc1ccc(NSc2ccccc2[N+](=O)[O-])cc1	76*	9	32	7	80*	-5
COC(=O)[C@@H]1CC[C@H](C)[C@@H](c2ccc(C)cc2)N1C(=O)c1ccc(/C=N/O[C@@H](C)CN2CCCCc3nc(C)c(C)cc32)cc1	17	1	.	-1	75*	0
Cn1cccc1/C=C1\CCc2ccccc2C1=O	19	67*	4	-5	60*	8
O=C(CSc1n[nH]c(-c2cccnc2)n1)Nc1cccc(Cl)c1	-8	.	0	4	.	-5
Nc1cc(N)nc(SCC(=O)N2CCc3ccccc32)n1	5	5	4	-2	99*	1
CCn1c(SCC(=O)Nc2nccs2)nnc1-c1ccc(C)cc1	1	-2	5	7	-17	1
CC(=O)c1ccc(NC(=O)Nc2cccc(Cl)c2)cc1	1	-24	15	-2	72*	0
CC(C)OC(=O)CSc1nnc(-c2ccncc2)n1N	-8	10	-5	-6	9	2
COc1cc2c(cc1OC)-c1cc(Nc3ccc(N(C)C)cc3)nc(=O)n1CC2	9	76*	8	-23	.	3
COc1cc(-c2nc(C(=O)NCC3CCCO3)cc3c2[nH]c2ccccc23)cc(OC)c1OC (stereo not drawn)	36	-5	0	23	.	-2
O=C(Cc1ccccn1)c1ccc(F)cc1	7	4	-7	.	.	-1
Cc1cccc(/C=N/NC(=O)c2ccccc2OCc2cccc(Br)c2)n1	61*	1	9	13	.	0
CSc1nc(-c2ccco2)cc(C(F)(F)F)c1C#N	3	5	-12	-4	22	0
CCc1ccc(-c2cc3c(=O)n(CC(=O)NCCCN4CCN(CC)CC4)nc(C)n3n2)cc1	0	4	-3	-16	.	-3
CCOC(=O)C1CCC(CN(Cc2ccccc2)S(=O)(=O)c2ccc([N+](=O)[O-])cc2)CC1 (stereo not drawn)	5	26	7	-6	71*	-1
COc1ccccc1NC(=O)CN1CCN(CC(=O)Nc2ccc(OCc3ccccc3)cc2)CC1	23	18	5	-23	66*	-1
Cc1ccc(/C=C2\SC(=S)N(CCCC(=O)Nc3ccccn3)C2=O)cc1	0	-1	-6	15	-12	-2
Cn1c(/C(C#N)=C/c2ccc(O)cc2)nc2ccccc21	6	8	3	4	.	6
CC(C)(C)OC(=O)N[C@@H](Cc1ccccc1)c1nnc(S(=O)(=O)Cc2cccc(F)c2)o1	?	16	.	-10	-22	-2
NCCS(=O)(=O)NC1CCCCC1	66*	2	.	5	-1	2
COc1ccc(-c2[nH]c(-c3cc(OC)c4c(c3)OCO4)nc2-c2ccccc2)cc1	17	7	-1	-20	63*	5
COc1ccc(NC2CCCN(C(=O)c3ccc4[nH]c(C)c(C)c4c3)C2)cc1 (stereo not drawn)	5	-9	-2	19	.	0
O=C(CNc1cccc(F)c1)N1CCc2ccccc2C1	-2	4	-8	14	.	-4
CCOc1ccc(NS(=O)(=O)c2cnc(Cl)c(Cl)c2)cc1	28	1	2	-9	71*	-3
SMILES	SKKanGAS inh	Platelet DG rel	Rtt109 Vps75	PHOSPHO1 inh	WT yeast gro inh	TPT1 inhibitor
Cc1ccc(OCC(=O)NNc2c3ccccc3nc3ccccc23)cc1	13	-6	8	-3	36	-2
S=c1[nH]ncn1/N=C/c1ccc(Br)cc1	-5	5	-1	96*	3	-4
Cc1ccc(C(=O)NC(=S)NNC(=O)c2cccc([N+](=O)[O-])c2)cc1	74*	-4	0	-130	.	.
O=C(N/N=C/c1c(F)cccc1Cl)C(=O)N1CCCCCC1	-2	4	15	18	.	-2
O=C(/C=C/c1ccccc1)NC(=S)NNC(=O)c1cnccn1	64*	-1	16	-107	.	0
Cc1cc2ncn(/N=C/c3cccnc3)c2cc1C	-11	2	-5	19	61*	-1
CCOc1ccc2nc(NC(=O)c3ccc(C)o3)sc2c1	4	61*	.	.	.	-5
COc1ccc(S(=O)(=O)NCCSCc2ccc(Cl)cc2)cc1NC(C)=O	.	.	8	.	.	.
CC1CCCCC1NC(=O)CN1C(=O)NC(C)(c2cccc(Br)c2)C1=O (stereo not drawn)	.	.	-1	.	.	.
CC1CCCCN1Cc1nc2c(c(=O)n(C)c(=O)n2C)n1CCCc1ccccc1 (stereo not drawn)	-1	56*	3	.	.	-6
CC(C)c1ccc2c(c1)C1(NN=C(c3ccccc3)S1)C(=O)N2 (stereo not drawn)	99*	31	-8	-35	16	-5
CC[n+]1cc(-c2ccccc2)nc(N2CCOCC2)n1	-1	-1	3	100*	-3	1
COc1cccc(CN2CCN(CC#Cc3ccccc3)CC2CCO)c1 (stereo not drawn)	1	4	7	49	.	.
O=C1C(=O)N(CCCn2ccnc2)C(c2ccc([N+](=O)[O-])cc2)/C1=C(\O)c1ccc2c(c1)OCCO2 (stereo not drawn)	.	.	2	.	.	.
CSC1=N/C(=C\c2ccc(C)s2)C(=O)S1	-3	3	-1	-10	-11	2
CC(=O)Nc1ccc(S(=O)(=O)NCCc2cc3ccc(C)c(C)c3[nH]c2=O)cc1	26	-3	-6	63*	.	-2
COc1ccc(NC(=O)CSc2nccn2-c2cccc(OC)c2)cc1	-12	.	1	72*	5	0
C=C(C)c1cc2c(ccc3ccc(=O)oc32)o1	.	.	-1	.	.	.
COC(=O)[C@@]12CCCN1[C@H](c1ccc(-c3cccc(Cl)c3)c(OC)c1)[C@H]1C(=O)N(C)C(=O)[C@H]12	66*	1	7	.	.	0
CCOC(=O)c1ccc(N2CSC3=C(C#N)C(c4ccc(OC)cc4OC)CC(=O)N3C2)cc1 (stereo not drawn)	2	5	7	90*	2	3
c1ccc(-c2nc(NCc3ccco3)c3ccccc3n2)nc1	95*	7	-1	-14	37	-3
CS(=O)(=O)N1CCN(c2ccc(NC(=O)c3cccnc3Cl)cc2)CC1	2	3	-6	100*	-7	-3
O=S1(=O)NC2c3ccccc3CC2O1 (stereo not drawn)	-1	0	6	10	.	-2
CCOC(=O)c1ccc(NC(=S)NCCC2=CCCCC2)cc1	-10	-11	3	1	14	-1
CCCCn1c(CCn2nc(C)c(Br)c2C)n[nH]c1=S	-2	-2	0	90*	4	2
O=S(=O)(Nc1ccc(-c2ccc(N3CCOCC3)nn2)cc1)c1ccc(Cl)c(Cl)c1	26	50*	15	.	.	3
CC/C(=C(/CC)c1ccc(O)cc1)c1ccc(O)cc1	-8	.	0	24	76*	-2
COc1cc(/C=C/C(=O)c2ccc([N+](=O)[O-])o2)ccc1O	72*	-11	2	.	.	10

Compound activity: PubChem, several laboratories
